Reference: PubChem BioAssay AID1159580 (chemical genetic matrix, 2015)
Values joined by “and” are separate entries in the source; they are usually repeats but may differ in a detail not shown here. Equal entries are not always repeated. In all, about 5,500 compounds went through this assay and about 2,000 (36%) were called active. Roughly 18% stayed inconclusive and do not appear here. Rule as the data show it: active = normalized growth mostly below about 0.91 (no sharp cut-off); inconclusive = no clear call, values can overlap the other calls; inactive = mostly above about 0.92. The list shows a part of the results.

Assay: chemical genetic growth profiling, strain panel (AID 1159580);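 also: tested at 20 µM; growth read once vehicle control cultures reached saturation at 30 °C; 1 = growth at the plate median or of vehicle wells; lower values mean less growth of the strain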
Conditions: S. cerevisiae deletion strains, growth OD

Measured: normalized growth

CN1C(CC(=O)c2ccccc2)CCCC1CC(O)c1ccccc1 (configuration not stated)
inactive: locus YAL013W, strain DEP1, stronger effect = lower value 1.01 | locus YAL021C, strain ccr4, stronger effect = lower value 0.974 | locus YAL026C, strain drs2, stronger effect = lower value 0.976 | locus YAL030W, strain snc1, stronger effect = lower value 0.977 | locus YBL061C, strain skt5, stronger effect = lower value 0.976 | locus YBR009C, strain hhf1, stronger effect = lower value 0.972 | locus YBR021W, strain FUR4, stronger effect = lower value 1.02 | locus YBR023C, strain chs3, stronger effect = lower value 0.977 | locus YBR171W, strain sec66, stronger effect = lower value 0.989 | locus YBR229C, strain ROT2, stronger effect = lower value 1.01 | locus YBR231C, strain swc5, stronger effect = lower value 0.978 | locus YBR279W, strain paf1, stronger effect = lower value 0.984 | locus YCL011C, strain gbp2, stronger effect = lower value 0.966 | locus YCL016C, strain dcc1, stronger effect = lower value 0.978 | locus YCL029C, strain bik1, stronger effect = lower value 0.968 | locus YCL061C, strain MRC1, stronger effect = lower value 0.993 | locus YCL069W, strain vba3, stronger effect = lower value 0.982 | locus YCR088W, strain abp1, stronger effect = lower value 0.984 | locus YDL005C, strain med2, stronger effect = lower value 0.98 | locus YDL035C, strain GPR1, stronger effect = lower value 1.01 | locus YDL040C, strain nat1, stronger effect = lower value 0.976 | locus YDL074C, strain BRE1, stronger effect = lower value 1.01 | locus YDL101C, strain DUN1, stronger effect = lower value 1.01 | locus YDL134C, strain PPH21, stronger effect = lower value 1.01 | locus YDL185W, strain tfp1, stronger effect = lower value 0.992 | locus YDL192W, strain arf1, stronger effect = lower value 0.991 | locus YDR001C, strain nth1, stronger effect = lower value 0.979 | locus YDR069C, strain doa4, stronger effect = lower value 0.999 | locus YDR101C, strain arx1, stronger effect = lower value 0.97 | locus YDR137W, strain rgp1, stronger effect = lower value 0.918 | locus YDR150W, strain NUM1, stronger effect = lower value 1.02 | locus YDR159W, strain sac3, stronger effect = lower value 0.959 | locus YDR162C, strain NBP2, stronger effect = lower value 1.01 | locus YDR195W, strain ref2 0.928 | locus YDR297W, strain sur2, stronger effect = lower value 0.98 | locus YDR318W, strain mcm21, stronger effect = lower value 0.994 | locus YDR334W, strain swr1, stronger effect = lower value 0.975 | locus YDR335W, strain msn5, stronger effect = lower value 0.986 | locus YDR388W, stronger effect = lower value 0.975 | locus YDR392W, strain spt3, stronger effect = lower value 0.934 | locus YDR502C, strain sam2, stronger effect = lower value 0.98 | locus YEL003W, strain gim4, stronger effect = lower value 0.991 | locus YEL037C, strain rad23, stronger effect = lower value 0.984 | locus YEL061C, strain CIN8 (second series), stronger effect = lower value 0.966 | locus YEL061C, strain CIN8, stronger effect = lower value 1.01 | locus YER015W, strain faa2, stronger effect = lower value 0.989 | locus YER016W, strain bim1, stronger effect = lower value 0.98 | locus YER110C, stronger effect = lower value 0.981 | locus YER111C, strain swi4, stronger effect = lower value 0.98 | locus YER155C, strain BEM2 (second series), stronger effect = lower value 0.982 | locus YER155C, strain BEM2, stronger effect = lower value 1.01 | locus YER167W, strain BCK2, stronger effect = lower value 1.02 | locus YFR010W, strain ubp6, stronger effect = lower value 0.967 | locus YGL078C, strain dbp3, stronger effect = lower value 0.977 | locus YGL086W, strain mad1, stronger effect = lower value 0.997 | locus YGL167C, strain pmr1, stronger effect = lower value 0.963 | locus YGL173C, strain kem1, stronger effect = lower value 0.982 | locus YGL227W, strain vid30, stronger effect = lower value 0.962 | locus YGL240W, strain doc1, stronger effect = lower value 0.981 | locus YGL248W, strain PDE1, stronger effect = lower value 1.02 | locus YGL253W, strain hxk2, stronger effect = lower value 0.991 | locus YGR078C, strain PAC10, stronger effect = lower value 0.996 | locus YGR135W, strain pre9, stronger effect = lower value 0.968 | locus YGR229C, strain SMI1, stronger effect = lower value 0.967 | locus YGR252W, strain gcn5, stronger effect = lower value 1 | locus YHR013C, strain ard1, stronger effect = lower value 0.952 | locus YHR027C, strain rpn1, stronger effect = lower value 0.973 | locus YHR030C, strain SLT2, stronger effect = lower value 1.01 and 0.976 | locus YHR079C, strain IRE1 (second series), stronger effect = lower value 0.985 | locus YHR079C, strain IRE1, stronger effect = lower value 0.983 | locus YHR094C, strain hxt1, stronger effect = lower value 0.988 | locus YHR129C, strain ARP1, stronger effect = lower value 1.01 | locus YHR142W, strain chs7, stronger effect = lower value 0.999 | locus YHR200W, strain rpn10, stronger effect = lower value 0.989 | locus YIL066C, strain RNR3, stronger effect = lower value 1.01 | locus YIL073C, strain SPO22, stronger effect = lower value 1.02 | locus YIL125W, strain kgd1, stronger effect = lower value 1 | locus YIR030C, strain dcg1, stronger effect = lower value 0.993 | locus YJL092W, strain hpr5, stronger effect = lower value 0.982 | locus YJL095W, strain BCK1 (second series), stronger effect = lower value 0.979 | locus YJL095W, strain BCK1, stronger effect = lower value 0.975 and 0.978 | locus YJL115W, strain asf1, stronger effect = lower value 0.978 | locus YJL129C, strain trk1, stronger effect = lower value 0.974 | locus YJL134W, strain LCB3, stronger effect = lower value 1.01 | locus YJL154C, strain vps35, stronger effect = lower value 0.97 | locus YJL164C, strain tpk1, stronger effect = lower value 0.996 | locus YJL166W, strain qcr8, stronger effect = lower value 0.984 | locus YJL168C, strain set2, stronger effect = lower value 0.99 | locus YJL187C, strain SWE1 (second series), stronger effect = lower value 0.996 | locus YJL187C, strain SWE1, stronger effect = lower value 0.975 | locus YJR043C, strain POL32, stronger effect = lower value 1 | locus YJR066W, strain TOR1, stronger effect = lower value 0.935
